High-throughput results as filed in PubChem BioAssay.
Vc quorum ag: inducers of Vibrio cholerae quorum light production without autoinducers; V. cholerae BH1578 lux reporter, luminescence, 6 h; activation, % at 18.7 µM; 350,000 tested, 0.16% active; AID 588436; in the data active = activation mostly above about 9.7%, no sharp cut-off
Yp Topo-I inh: blocks Yersinia pestis topoisomerase I activity; Y. pestis Topo-I cleavage product accumulation, plate reader; activity, % at 10 µM; 360,000 tested, 0.064% active; AID 504884; in the data active = activity above about 50%, passing the limit was not always enough
CCHF vOTU inh-1: CCHFV vOTU protease inhibition. Pep-AMC fluorescence. inhibition, % at 11.5 µM. 370,000 tested, 0.55% active
PrPC TRFRET: reduces human prion protein on the cell surface. P04156. cell surface PrPC, TR-FRET read-out. inhibition, % at 13.8 µM. 370,000 tested, 0.43% active. AID 720596; in the data active = inhibition above about 24%
CCHF vOTU inh-2: confirmation of CCHF virus vOTU protease inhibitors. inhibition, % at 11.5 µM. Recombinant CCHFV vOTU, Pep-AMC fluorescence. shares compounds with CCHF vOTU inh-1. 1,900 tested, 17% active. AID 686976
Hits are given with their value; i = inactive; nt = no result given. An excerpt weighted towards active compounds, which were near 1.1% of everything screened. Cut-off read from the data, not from the text of the source, unless noted: active = inhibition above about 30%; inactive = the rest.

SMILES | Vc quorum ag | Yp Topo-I inh | CCHF vOTU inh-1 | PrPC TRFRET | CCHF vOTU inh-2
CC(C)(C=O)C1=CC(=O)c2ccccc2C1=O | i | i | 79 | i | i
CCc1nn(CC(=O)NCCCN(CC)Cc2ccccc2)c(=O)c2cc3sccc3n12 | i | i | 35 | i | i
COc1ccc(C(=O)/C=C/c2ccc(OCc3ccccc3)cc2)cc1CSCC(=O)O | i | i | 36 | i | i
CN1C(=O)N(CC(=O)N2CCN(S(=O)(=O)c3ccc(Cl)s3)CC2)C(=O)C12CCCCC2 | i | i | i | i | nt
Cn1ccc2c(N(Cc3ccccc3)Cc3ccccc3)cc3c(c21)C1CCC3O1 (stereo not drawn) | nt | nt | 43.5 | i | i
Cc1cc(=O)n(C2CCS(=O)(=O)C2)[nH]1 (stereo not drawn) | i | i | 57.4 | i | i
CN(C)CC(O)COc1cccc(OCC(O)CN(C)C)c1 (stereo not drawn) | i | i | i | i | nt
CC1=CC(=C2C(=O)NC(=O)NC2=O)C=C(C(F)(F)F)N1Cc1ccccc1 | i | i | i | i | nt
CCCCn1c(=O)c(C(=O)NC(C)c2ccccc2)c(O)c2ccccc21 (stereo not drawn) | i | i | i | i | nt
COc1ccc(CNC(=O)c2c(C)oc3c2C(=O)c2ccccc2C3=O)cc1 | i | i | 54 | i | 48
CCCCCCCCN1C(=O)[C@@H](CC(=O)NCc2ccccc2)C[C@@]2(C(=O)OC)C1=C[C@H](C1CCCC1)O[C@@H]2C | nt | nt | i | i | nt
COc1ccc(C(=O)N2CCCC2(C)C(=O)O)cc1C(F)(F)F (stereo not drawn) | i | i | i | i | nt
COC(=O)c1cc(S(=O)(=O)N2CCN(c3ccccc3OC)CC2)cn1C | i | i | i | i | nt
CCOC(=O)c1ccc(N2N=C(C)/C(=C/C=C/c3ccco3)C2=O)cc1 | i | i | i | i | nt
CCc1nnc(NC2=NCCC2)s1 | i | i | i | i | nt
O=C(c1ccccc1)c1ccc(OCCn2cnc3ccccc3c2=O)cc1 | i | i | i | i | nt
CCOC(=O)Cc1csc(SCC(=O)Nc2cccc(Cl)c2)n1 | i | i | i | i | nt
O=C(c1ccco1)N(Cc1cccnc1)C(c1ccccc1)c1nc2ccccc2[nH]1 (stereo not drawn) | nt | nt | i | i | nt
O=C(Nc1cccc(OC(F)(F)F)c1)C1Cc2c(-c3ccccc3Oc3ccccc3)ccnc2O1 (stereo not drawn) | i | i | 30 | i | i
COC(=O)[C@]12C[C@H](CC(=O)NCc3cccc(C(F)(F)F)c3)C(=O)N(Cc3ccc(Cl)cc3Cl)C1=C[C@H](C1CCCC1)O[C@@H]2C | nt | nt | 32 | i | i
O=C(CCc1ccc(S(=O)(=O)N2CCOCC2)cc1)Nc1ccc(F)c(F)c1F | i | i | 35 | i | i
Cc1nn(C(C)C(=O)N2CCCCC2)c(=O)c2c1sc1ccccc12 (stereo not drawn) | i | i | i | i | nt
CCOC(=O)N1CCC(NC(=O)C2CCN(C(=O)N3CC(C)Oc4ccccc43)CC2)CC1 (stereo not drawn) | i | i | i | i | nt
CCOCC(=O)Nc1nc2ccc(C)cc2s1 | i | i | i | i | nt
CC(C)C[C@@H](CN1CCC[C@@H]1CN1C(=S)NC[C@@H]1Cc1ccccc1)N1C[C@H](Cc2ccc(O)cc2)N(CC2CCCCC2)C1=S | nt | nt | 29.8 | i | i
SMILES | Vc quorum ag | Yp Topo-I inh | CCHF vOTU inh-1 | PrPC TRFRET | CCHF vOTU inh-2
O=C1Nc2ccc([N+](=O)[O-])cc2C1(O)N1CCCCCC1 (stereo not drawn) | i | i | 30.3 | i | i
CC(=O)N1CCN(c2ccc(S(C)(=O)=O)cc2[N+](=O)[O-])CC1 | i | i | i | i | nt
CC(C)(C)c1csc(NC(=O)CSc2nc3ccccc3c(=O)[nH]2)n1 | i | i | i | i | nt
O=C1NC[C@H](Cc2ccc(O)cc2)N(C[C@@H]2CCCN2C[C@H](Cc2ccc(O)cc2)N2C[C@H](Cc3ccccc3)N(CCc3ccccc3)C(=O)C2=O)C1=O | nt | nt | 33.9 | i | i
C=CCC[C@H](Cc1ccc(F)cc1)C(=O)OC[C@@H](Cc1c[nH]c2ccccc12)NC(=O)[C@@H](CC=C)CC(=O)N[C@@H](CO)Cc1ccccc1 | i | i | 32 | i | i
Cc1cc(/C=C2\C(=O)NC(=O)N(C)C2=O)c(C)n1-c1ccc2c(c1)OCO2 | i | i | 33.5 | i | i
Cc1ccc(C(=O)C(C)OC(=O)C2CCN(c3ccc(C(F)(F)F)cn3)CC2)cc1C (stereo not drawn) | i | i | i | i | nt
CN(C)c1ccc2nsnc2c1[N+](=O)[O-] | i | i | i | i | nt
Cc1ccc(Cl)cc1N1CCN(C(=O)COc2ccc3c(c2)CCC3)CC1 | i | i | 30.4 | i | i
O=C(CC(=O)N/N=C/c1ccccc1)NCc1ccccc1 | i | i | i | i | nt
CN(C)c1ccc(C=c2c3cc([N+](=O)[O-])ccc3n3c2cc(-c2ccccc2)[n+]3C)cc1 | nt | i | 40 | i | i
CC1(Cc2ccc(C(F)(F)F)o2)C(=O)Nc2ccc(-c3cccc(C(F)(F)F)c3)cc21 (stereo not drawn) | i | i | 36 | i | i
O=C1C(=Cc2cn(-c3ccccc3)nc2-c2ccc(OCc3ccc(Cl)cc3)cc2)SC(=S)N1CCS(=O)(=O)O | i | i | 34.3 | i | i
CC(C)(c1ccccc1)c1ccc(OCCn2cnc3ccccc3c2=O)cc1 | i | i | 31 | i | i
CC(=O)NC(Cc1ccc(C)cc1)C(=O)NC1CCN(C(=O)NCc2ccccc2)CC1 (stereo not drawn) | i | i | i | i | nt
Cc1nn(-c2ccc(F)cc2)c(C)c1NS(=O)(=O)c1ccc(Cl)cc1 | i | i | 30.2 | i | i
O=c1cc(-c2ccc(O)c(-c3c(O)cc(O)c4c(=O)cc(-c5ccc(O)cc5)oc34)c2)oc2cc(O)cc(O)c12 | i | i | 30 | i | i
CN(C)c1ccc(C=c2c3ccccc3n3c2cc(-c2ccc(Cl)cc2)[n+]3C)cc1 | i | i | 47 | i | i
CCO[C@H]1OC(C(=O)NCc2ccccc2)=C[C@@H](c2ccc(C(F)(F)F)cc2)[C@@H]1CCCO | i | i | i | i | nt
Cc1oc2c(cc(NS(=O)(=O)c3ccc(F)cc3)c3ccccc32)c1C(=O)O | i | i | 29.6 | i | i
Oc1ccc(Cl)cc1CNc1cccc2cccnc12 | i | i | 102 | i | i
CCOc1ccc(CCNC(=O)c2ccc(C)c(S(=O)(=O)N3CCOCC3)c2)cc1OCC | i | i | i | i | nt
Cc1ccc(NC2=NCCCCC2)cc1C | i | i | i | i | nt
COC(=O)[C@@]12C[C@@H](CC(=O)NCc3cccc(C(F)(F)F)c3)C(=O)N(Cc3cccc4ccccc34)C1=CCC(C)(C)C2 | nt | nt | 30.9 | i | i
O=C(NCC1CCN(C(=O)C(=O)c2cc3ccccc3o2)CC1)c1cc(C(F)(F)F)cc(C(F)(F)F)c1 | nt | nt | 37 | i | i
SMILES | Vc quorum ag | Yp Topo-I inh | CCHF vOTU inh-1 | PrPC TRFRET | CCHF vOTU inh-2
C/C(=N\N=C(/N)SC1CC(=O)N(c2ccccc2)C1=O)c1cccs1 (stereo not drawn) | i | i | i | i | nt
CC(=O)N1CCc2c(sc(NC(=O)C3CC3)c2-c2nc3ccccc3s2)C1 | i | i | 50 | i | i
COc1cc(Cc2nccc3cc(OC)c(OC)cc23)c(S(=O)(=O)O)cc1OC | i | i | 71 | i | i
Cc1ccc(S(=O)(=O)n2c([N+](=O)[O-])cnc2C)cc1C | i | i | i | i | nt
COc1cc(C(=S)N2CCOCC2)ccc1OC(=O)c1cc([N+](=O)[O-])c(C)c([N+](=O)[O-])c1 | i | i | i | i | nt
Cc1oc2c(c1C(=O)NCCO)CCCC2 | nt | i | i | i | nt
COC(=O)c1ccc(N=NNc2ccccc2)cc1 | i | i | i | i | nt
COc1ccccc1/C=C1/SC(=S)N(CCC(=O)Nc2cccnc2)C1=O | i | i | i | i | nt
O=C(COc1ccc2ccccc2c1Br)NNC(=O)Nc1ccccc1 | i | i | i | i | nt
Cc1ccc(-n2c(C)cc(/C=C3\NC(=O)NC3=O)c2C)c(C)c1 | i | i | 33 | i | i
O=C1CCCC/C1=C\Nc1ccc(O)cc1 | i | i | 35 | i | i
